The values that follow come from PubChem BioAssay AID463173 (ICCB-Longwood Screening Facility, Harvard Medical School, 2010).

Hit rate of the full screen: of about 52,000 compounds, about 4,300 (8.3%) were called active. The entries come from a sample that favours actives as a whole. A number with no mark means an inactive call. No stated cut-off is given here; in the data, active means survival mostly below about 52% (no sharp cut-off); inactive means mostly above about 56%.

The assay has as its system DeltatarO mutant. As to the kind of experiment: S. aureus survival, RN4220 and DeltatarO strains – OD600, teichoic acid synthesis inhibitors, primary screen (AID 463173). As to conditions: S. aureus RN4220 wild type/DeltatarO growth, OD600, 18 h, hits give low values, screened at 18.75 µg/mL (by protocol).
Consider `Cc1nn(CCC(=O)Nc2cc(F)ccc2F)c(=O)c2nn(-c3ccccc3)c(C)c12`, for which the survival was 99%. For `Cc1ccc(OCC(=O)Nc2ccc(S(=O)(=O)Nc3ncccn3)cc2)c(C(C)(C)C)c1`, the survival is 47% (active). Regarding `COc1ccc(-c2cc(C(=O)NCCc3ccc(OC)c(OC)c3)c3ccccc3n2)cc1`, the survival was 48% (active). The same measure for `COc1ccccc1CNC(=O)CSc1ncc(S(=O)(=O)c2ccc(C)c(Cl)c2)c(=O)[nH]1`: 124%. To `CCCSc1ncc(Cl)c(C(=O)Nc2c(C(=O)c3ccc(C)cc3)oc3ccccc23)n1` belongs 56%; to `COc1ccc(NC(=O)CN2C(=O)COc3ccc(S(=O)(=O)NC4CCCC4)cc32)cc1OC`, 75%; to `CCCn1c2ccccc2c2cnn(CC(=O)N(CCCOC(C)C)Cc3ccco3)c(=O)c21`, 87%. For `COCC(=O)Nc1cccc(-c2nc3cccnc3s2)c1`, the survival was 68%.

Turning to `Cc1ccc(-n2nc(CO)c(C(=O)NCc3cccs3)n2)cc1C`, the survival was 39% (active). To `CCN1CCN(Cc2c(O)ccc3oc(C)c(C(=O)Nc4ccc(C)cc4C)c23)CC1` belongs 92%. The same measure for `COc1cc(C(=O)NCc2ccc3c(c2)CCN3C(=O)c2ccncc2)cc(OC)c1OC`: 101%; for `CC(C)Nc1ccc(-c2nc(-c3ccco3)no2)cc1[N+](=O)[O-]`: 107%; for `COc1ccc(CNC(=O)c2ccc(-c3nc(CSc4ccc(C)cc4)c(C)o3)cc2)c(OC)c1`: 6% (active). The same measure for `Cc1ccc2c(c1)N(C(=O)N1CCC(C(=O)NC3CCCCCC3)CC1)CCO2`: 82%. `COc1ccc(C2NCCS2)cc1` (stereo not given): the survival was 65%. To `COc1ccc(-c2onc(C)c2C)cc1S(=O)(=O)N1CCC(C)CC1` belongs 70%. Regarding `CCCC(=O)N1CCCC(c2nc(-c3cccs3)no2)C1` (stereo not given), the survival was 107%.

Turning to `CCOCCc1nnc(NC(=O)C(=O)c2cc(C)n(-c3ccc(Cl)cc3)c2C)s1`, the survival is 60%.

For the molecule `CCCCS(=O)(=O)c1oc(-c2cccs2)nc1S(=O)(=O)c1ccc(F)cc1`, the survival was 56%. As to `Cc1ccc(N2C(=O)c3[nH]nc(-c4ccc(Cl)cc4)c3C2c2ccc(F)cc2)cc1` (stereo not given), the survival is 44% (active). With `Cc1ccc(Cl)cc1-n1c(CCC(=O)O)ccc1-c1cccs1`, the survival is 38% (active). To `CCCN(C(=O)C1CC1)c1nnc(-c2ccc(Cl)cc2)s1` belongs 79%; to `O=C(Nc1ccc(-n2nncc2-c2ccccc2)cc1)c1cccc(F)c1`, 129%. The same measure for `Cc1ccc(CNC(=O)CCS(=O)(=O)c2ccc3c(c2)CC(C)N3C(=O)C2CC2)cc1` (stereo not given): 91%; for `CCOc1ccccc1C(=O)N(Cc1ccco1)Cc1ccco1`: 73%; for `Cc1cccc(NC(=O)CCNS(=O)(=O)c2cccc3nonc23)c1`: 44% (active). To `N#Cc1ccc(-c2cccs2)nc1SCc1ccc(Br)cc1` belongs 74%; to `Clc1cccc(Nc2ncnc3c2nc2n3CCCCC2)c1`, 17% (active).

Turning to `COC(=O)c1ccc(-n2c(/C=C/c3cc(OC)c(OC)c(OC)c3)nc3cc(Cl)ccc3c2=O)cc1`, the survival is 80%. Turning to `Cc1ccc(N2C(=O)CCSC23C(=O)N(Cc2ccccc2)c2ccccc23)cc1F` (stereo not given), the survival is 89%. The same measure for `CCOC(=O)c1c(NC(=O)CS(=O)(=O)c2ccc(Cl)cc2)sc2c1CCCC2`: 77%; for `CC1=C(C(=O)OCc2ccc(C)cc2)C(c2ccccc2C(F)(F)F)CC(=O)N1` (stereo not given): 124%.

As to `Cc1cc(C)c(S(=O)(=O)NCCc2cc3cc(C)c(C)cc3[nH]c2=O)c(C)c1`, the survival is 63%. To `Cn1ncc2c(Nc3cccc(F)c3)ncnc21` belongs 117%. On to `O=C(Nc1ccccc1-c1ccccc1)NC1CCN(CC(=O)N2CCOCC2)CC1`, for which the survival was 73%. The same measure for `COc1cc(CN(C(=O)c2ccc(C)cc2)C2CCS(=O)(=O)C2)cc(OC)c1OC` (stereo not given): 59%; for `COCCn1c(CNC(=O)c2cccc(C)c2)nc2cccnc21`: 95%. The same measure for `c1ccc(-c2cnnn2-c2ccccc2)cc1`: 87%; for `COC(=O)CNC(=O)C1CCN(c2nc(C)cc(-c3ccccc3)n2)CC1`: 96%. To `COc1ccc(-c2nn(C)c3sc(C(=O)N4CCN(c5cccc(Cl)c5)CC4)cc23)cc1OC` belongs 54% (active).

Consider `COc1ccc(C(C(=O)NCc2ccccc2)N(C(=O)Cn2nnc3ccccc32)c2ccc(OC)cc2)cc1` (stereo not given), for which the survival is 60%.

On to `CCc1cccc(CC)c1N(COC)C(=O)Cn1c(CC)nc2ccccc21`, for which the survival was 69%.

`Cc1cccc(N(C)S(=O)(=O)c2nnc(NC(=O)c3cccs3)s2)c1`: the survival is 26% (active). The same measure for `Cc1nc2ccn(Cc3cccnc3)c(=O)c2cc1C(=O)N1CCN(c2ccccc2)CC1`: 105%; for `O=[N+]([O-])c1ccc(O)c(-c2ccnc3cc(-c4ccccc4)nn23)c1`: 20% (active); for `Cn1c(SCC(=O)c2ccc(F)cc2)nnc1-c1ccccc1Br`: 57%. As to `CCOCCCN(Cc1ccco1)C(=O)c1cc2c(=O)[nH]c3ccc(C)cc3c2s1`, the survival was 88%. To `Cc1c(Cl)cccc1-n1ncc(C(=O)N2CCN(c3ncccn3)CC2)c1C1CCN(C(=O)OC(C)(C)C)CC1` belongs 102%; to `CCCOc1ccc(N2CC(C(=O)Nc3cccc(Cl)c3Cl)CC2=O)cc1` (stereo not given), 145%; to `Cc1ccc(C)c(NC(=O)Cn2c(=O)n(Cc3ccc4c(c3)OCO4)c(=O)c3ccc(C(=O)NC4CCCCC4)cc32)c1`, 88%. To `COc1ccccc1CN1CCN(C(CC(C)C)c2nnnn2Cc2ccc(F)cc2)CC1` (stereo not given) belongs 85%; to `O=C(NCc1cccc(F)c1)C1CCN(c2nn3cc(-c4ccc(F)cc4)nc3s2)CC1`, 87%. For `C=Cc1ccc(Cn2c(=O)cc(C)c3c(C)nn(-c4ccccc4)c32)cc1`, the survival was 17% (active). The same measure for `CCOc1cccc(C(=O)Nc2nc3c(s2)CC(C(C)(C)C)CC3)c1` (stereo not given): 77%; for `Cc1cc(C)cc(Nc2sc(C(=O)c3ccccc3)c(N)c2S(=O)(=O)c2ccccc2)c1`: 101%. In the case of `CCOc1ccccc1NC(=O)C1CCCN(c2ncnc3onc(-c4ccc(F)cc4)c23)C1` (stereo not given), the survival is 85%. The same measure for `CC(C)c1ccc(NC(=O)C2CCCN(S(=O)(=O)c3cccc4cccnc34)C2)cc1` (stereo not given): 71%. The same measure for `Cc1nc2sccn2c(=O)c1S(=O)(=O)Nc1cccc(Cl)c1C`: 68%; for `CCCCN(C)C(=O)CSc1c2c(nc3ccc(Cl)cc13)CCCC2`: -2% (active); for `O=C(NCCc1ccccc1Cl)c1ccc2c(c1)nc1n2CCCCC1`: 80%. Turning to `CCc1ccc(NC(=O)CC2C(=O)N(c3cccc(OC)c3)C(=O)N2Cc2ccco2)cc1` (stereo not given), the survival is 25% (active). The same measure for `Cc1ccc(NC(=O)C(Cc2ccccc2)n2cccc2)cc1` (stereo not given): 76%; for `Cc1ccc(C(=O)Nc2cccc(-c3nc4ccccc4o3)c2)c(Cl)c1`: 53%; for `Cc1ccc(CNC(=O)Cc2csc3ccccc23)cc1`: 93%. For the molecule `Cc1cc(C)cc(NC(=O)N2CCN(c3cc(-c4noc(C)n4)ccc3C)CC2)c1`, the survival was 87%.

Turning to `Cc1ccc(CN2CCc3nc(N4CCN(c5ncccn5)CC4)ncc3C2)cc1`, the survival was 117%. The same measure for `CCOC(=O)c1c(S(=O)(=O)N2CCCC(C(=O)N(C)Cc3ccccc3)C2)c(C)n(C)c1C` (stereo not given): 92%; for `O=C(c1ccc2c(c1)N(Cc1c(F)cccc1Cl)C(=O)c1ccccc1S2)N1CCCC1`: 74%; for `CN(C)c1ccc(C(CNS(=O)(=O)c2ccc(Cl)cc2)N2CCOCC2)cc1` (stereo not given): 37% (active). To `COc1ccc(-c2cn3nc(N4CCC(C(=O)Nc5cccc(OC)c5)CC4)sc3n2)cc1` belongs 94%; to `Cc1ccc(NC(=O)C2CCN(S(=O)(=O)c3ccc4c(c3)CCCC(=O)N4)CC2)cc1N(C)C`, 120%; to `COc1ccc(N2CCN(C(=O)CCc3c(C)nc4cc(-c5ccc(Cl)cc5)nn4c3C)CC2)cc1`, 116%. Consider `CN1C(=O)c2ccccc2Sc2ccc(NC(=O)NCc3cccc(Cl)c3)cc21`, for which the survival was 78%. To `CCOC(=O)Cc1ccc(NC(=O)NCc2cccn2Cc2ccccc2)cc1` belongs -4% (active); to `Cc1cc(C)cc(-n2ccn(Cc3ccc(F)cc3)c(=O)c2=O)c1`, 71%. To `COc1cc(OC)cc(C(=O)Nc2ccc3oc(-c4ccccc4C)nc3c2)c1` belongs 34% (active); to `CCCc1nc2nc(C)c(NS(=O)(=O)c3ccc(C)c(C)c3)c(=O)n2[nH]1`, 129%; to `O=C(Nc1ccc(OC(F)(F)F)cc1)C1CCN(S(=O)(=O)c2ccc3[nH]c(=O)ccc3c2)CC1`, 92%. For the molecule `O=C(NCc1ccco1)C(c1ccccc1)N(C(=O)Cn1nnc2ccccc21)C1CCCC1` (stereo not given), the survival was 105%. To `COc1ccc(CNC(=O)C2=C(C)C(=O)OC23CCCCC3)cc1` belongs 82%. The same measure for `CCCNC(=O)c1ccc2c(c1)sc1nc(-c3ccc(C)cc3)cn12`: 89%. For the molecule `O=C(CSc1nnc(-c2ccccc2)o1)c1cccc([N+](=O)[O-])c1`, the survival is 135%. With `CC(=O)Nc1cccc(NC(=O)C(=O)NCCc2csc3nc(-c4ccccc4F)nn23)c1`, the survival is 64%. The same measure for `CC1(C)CC(=O)C(C=NCCCN2CCCC2=O)=C(O)C1`: 94%. On to `Cc1ccc(NC(=O)Cn2cc(C(=O)C3CCCCC3)c3ccccc32)cc1`, for which the survival is 62%. The same measure for `Cc1ccc(S(=O)(=O)NCCc2nnc3ccc(SCC(=O)Nc4ccc(F)cc4F)nn23)cc1`: 88%. To `Cc1cccc(N2CCN(C(=O)c3ccc(CS(=O)c4cccc(Cl)c4)o3)CC2)c1C` (stereo not given) belongs 51% (active). The same measure for `CC1(C)Cc2ccccc2-c2nc(NN)[nH]c(=O)c21`: 67%; for `COc1ccccc1-c1nnc(C2CCN(S(=O)(=O)c3ccccc3)CC2)o1`: 84%; for `Cc1c(C(=O)N(C)C)sc2c1c(=O)n(-c1ccc(Cl)c(Cl)c1)c(=O)n2CC(=O)Nc1cccc(C(F)(F)F)c1`: 46% (active).
